# Test results reported in publication PMC11062922 (Nature Chemical Biology, 2023).
# Read-outs that look alike come from different tables or passages of the source.
# Columns and labels:
# Parameters in all cases: species or system human, MV4-11 + K-562 + COLO205 + SK-N-BE2 + OVCAR-8
# ADCK1 = settings: read-out: apparent Kd, compound concentrations: 100 nM and 1000 nM (sheet 'Samples'), n = 1
# CLK1 = settings: read-out: apparent Kd; compound concentrations: 100 nM and 1000 nM (sheet 'Samples'), CATDS: 0.119172303588979; n = 1
# CLK2 = settings: read-out: apparent Kd; compound concentrations: 100 nM and 1000 nM (sheet 'Samples'), CATDS: 0.34791334092069898; n = 1
# CLK4 = settings: read-out: apparent Kd; compound concentrations: 100 nM and 1000 nM (sheet 'Samples'), CATDS: 0.107849742816713; n = 1
# DJA1 = system: T1, DJA1; settings: read-out: apparent Kd; compound concentrations: 100 nM and 1000 nM (sheet 'Samples'), CATDS: 8.1274220944096601E-2; n = 1
# T1 construct: gene DNAJA1
# MAPK14 = settings: read-out: apparent Kd; compound concentrations: 100 nM and 1000 nM (sheet 'Samples'), CATDS: 9.4734585023085197E-2; n = 1
# NQO2 = settings: read-out: apparent Kd; compound concentrations: 100 nM and 1000 nM (sheet 'Samples'), CATDS: 8.1973384609640695E-2; n = 1
# PIP4K2C = settings: read-out: apparent Kd; compound concentrations: 100 nM and 1000 nM (sheet 'Samples'), CATDS: 7.6274821078241906E-2; n = 1
# STK16 = settings: read-out: apparent Kd; compound concentrations: 100 nM and 1000 nM (sheet 'Samples'), CATDS: 8.9736368471695804E-2; n = 1
# TESK2 = settings: read-out: apparent Kd; compound concentrations: 100 nM and 1000 nM (sheet 'Samples'), CATDS: 7.0727879355670806E-2; n = 1
# TGFBR2 = settings: read-out: apparent Kd; compound concentrations: 100 nM and 1000 nM (sheet 'Samples'), CATDS: 7.2410579705908001E-2; n = 1
# ADCK3 = settings: read-out: apparent Kd, n = 1
# AKT3 = settings: read-out: apparent Kd, n = 1
# CDK13 = settings: read-out: apparent Kd; compound concentrations: 100 nM and 1000 nM (sheet 'Samples'), CATDS: 0.20413342280503199; n = 1
# NQO1 = settings: read-out: apparent Kd, compound concentrations: 100 nM and 1000 nM (sheet 'Samples'), n = 1
# AKT1 = settings: read-out: apparent Kd; compound concentrations: 100 nM and 1000 nM (sheet 'Samples'), CATDS: 0.104224113270125; n = 1
# AKT2 = settings: read-out: apparent Kd, n = 1
# CSNK1A1 = settings: read-out: apparent Kd; compound concentrations: 100 nM and 1000 nM (sheet 'Samples'), CATDS: 0.102191451764392; n = 1
# MAP2K1 = settings: read-out: apparent Kd; compound concentrations: 100 nM and 1000 nM (sheet 'Samples'), CATDS: 0.110237039965707; n = 1
# RIOK2 = settings: read-out: apparent Kd, n = 1
# ZAK = settings: read-out: apparent Kd, compound concentrations: 100 nM and 1000 nM (sheet 'Samples'), n = 1
# CDK17 = settings: read-out: apparent Kd; compound concentrations:100 nM and 1000 nM (sheet 'Samples'); n = 1
# CIT = settings: read-out: apparent Kd; compound concentrations:100 nM and 1000 nM (sheet 'Samples'); n = 1
# DCTPP1 = settings: read-out: apparent Kd; compound concentrations:100 nM and 1000 nM (sheet 'Samples'); n = 1
# EPHA1 = settings: read-out: apparent Kd; compound concentrations:100 nM and 1000 nM (sheet 'Samples'); n = 1
# EPHB6 = settings: read-out: apparent Kd; compound concentrations:100 nM and 1000 nM (sheet 'Samples'); n = 1
# ERBB3 = settings: read-out: apparent Kd; compound concentrations:100 nM and 1000 nM (sheet 'Samples'); n = 1
# ERN2 = settings: read-out: apparent Kd; compound concentrations:100 nM and 1000 nM (sheet 'Samples'); n = 1
# IGF1R = settings: read-out: apparent Kd; compound concentrations:100 nM and 1000 nM (sheet 'Samples'); n = 1
# JAK2 = settings: read-out: apparent Kd; compound concentrations:100 nM and 1000 nM (sheet 'Samples'); n = 1
# MELK = settings: read-out: apparent Kd; compound concentrations:100 nM and 1000 nM (sheet 'Samples'); n = 1
# PDGFRB = settings: read-out: apparent Kd, n = 1
# PYGL = settings: read-out: apparent Kd; compound concentrations:100 nM and 1000 nM (sheet 'Samples'); n = 1
# TTN = settings: read-out: apparent Kd; compound concentrations:100 nM and 1000 nM (sheet 'Samples'); n = 1
# BRAF = settings: read-out: apparent Kd, n = 1
# NNT = settings: read-out: apparent Kd; compound concentrations:100 nM and 1000 nM (sheet 'Samples'); n = 1
# RIPK2 = settings: read-out: apparent Kd; compound concentrations:100 nM and 1000 nM (sheet 'Samples'); n = 1
# STK26 = settings: read-out: apparent Kd; compound concentrations:100 nM and 1000 nM (sheet 'Samples'); n = 1
# CAMK4 = settings: read-out: apparent Kd; compound concentrations: 100 nM and 1000 nM (sheet 'Samples'), CATDS: 0.15107138054909999; n = 1
# FLT3 = settings: read-out: apparent Kd; compound concentrations: 100 nM and 1000 nM (sheet 'Samples'), CATDS: 0.830735386752396; n = 1
# MAP2K2 = settings: read-out: apparent Kd; compound concentrations: 100 nM and 1000 nM (sheet 'Samples'), CATDS: 0.139234608718731; n = 1
# MAP2K5 = settings: read-out: apparent Kd, compound concentrations: 100 nM and 1000 nM (sheet 'Samples'), n = 1
# TNK1 = settings: read-out: apparent Kd; compound concentrations: 100 nM and 1000 nM (sheet 'Samples'), CATDS: 0.23807616191270001; n = 1
# PTK6 = settings: read-out: apparent Kd; compound concentrations: 100 nM and 1000 nM (sheet 'Samples'), CATDS: 0.17376653089903399; n = 1
# RIPK3 = settings: read-out: apparent Kd; compound concentrations: 100 nM and 1000 nM (sheet 'Samples'), CATDS: 9.1073681697651607E-2; n = 1
# TESK1 = settings: read-out: apparent Kd; compound concentrations: 100 nM and 1000 nM (sheet 'Samples'), CATDS: 9.2639666275084007E-2; n = 1
# PIK3CD = settings: read-out: apparent Kd; compound concentrations:100 nM and 1000 nM (sheet 'Samples'); n = 1
# TAOK1 = settings: read-out: apparent Kd; compound concentrations:100 nM and 1000 nM (sheet 'Samples'); n = 1
# [1] = compound concentrations:100 nM and 1000 nM (sheet 'Samples')
smiles,measurement,setting,value
CCOc1ccc2c(-c3ccnc(Nc4cc(OC)cc(C(F)(F)F)c4)n3)cnn2n1 [GW807982X_KCGS],potency estimated from few doses,ADCK1; CATDS: 7.5755485484616303E-2,1.8 µM
same,potency estimated from few doses,CLK1,0.672 µM
same,potency estimated from few doses,CLK2,0.132 µM
same,potency estimated from few doses,CLK4,0.811 µM
same,potency estimated from few doses,DJA1,1.5 µM
same,potency estimated from few doses,MAPK14,1.05 µM
same,potency estimated from few doses,NQO2,1.47 µM
same,potency estimated from few doses,PIP4K2C,1.76 µM
same,potency estimated from few doses,STK16,1.19 µM
same,potency estimated from few doses,TESK2,2.18 µM
same,potency estimated from few doses,TGFBR2,2.04 µM
Cc1ccc(C)c(NC(=O)NC2CCN(c3ccnc(Nc4ccc(F)cc4)n3)C2)c1 (centres unmarked) [GSK1379720A],potency estimated from few doses,"ADCK3; compound concentrations: 100 nM and 1000 nM (sheet 'Samples'), CATDS: 0.42611261301479197",0.388 µM
same,potency estimated from few doses,"AKT3; compound concentrations: 100 nM and 1000 nM (sheet 'Samples'), CATDS: 0.236310491034597",1.13 µM
same,potency estimated from few doses,CDK13,1.63 µM
same,potency estimated from few doses,NQO1; CATDS: 0.22110563940730901,1.33 µM
COc1cccc(-n2cnc3c(N)ncnc32)c1 [SKF-97416],potency estimated from few doses,"ADCK3; compound concentrations: 100 nM and 1000 nM (sheet 'Samples'), CATDS: 0.45631454504768898",0.155 µM
same,potency estimated from few doses,AKT1,2.12 µM
same,potency estimated from few doses,"AKT2; compound concentrations: 100 nM and 1000 nM (sheet 'Samples'), CATDS: 0.10421017655023999",2.12 µM
same,potency estimated from few doses,CSNK1A1,2.24 µM
same,potency estimated from few doses,MAP2K1,1.83 µM
same,potency estimated from few doses,NQO1; CATDS: 0.123163223225838,1.4 µM
same,potency estimated from few doses,"RIOK2; compound concentrations: 100 nM and 1000 nM (sheet 'Samples'), CATDS: 0.117096482211817",1.58 µM
same,potency estimated from few doses,ZAK; CATDS: 0.14081253885296899,1.05 µM
CNc1nc(-c2ccc3c(N)n[nH]c3c2)cc(N2C[C@@H](C(=O)NC3CCCCC3)CC[C@H]2C)n1 [GSK2334470],potency estimated from few doses,ADCK3; [1],1.18 µM
same,potency estimated from few doses,AKT2; [1],1.57 µM
same,potency estimated from few doses,CDK17,2.13 µM
same,potency estimated from few doses,CIT,1.43 µM
same,potency estimated from few doses,DCTPP1,1.89 µM
same,potency estimated from few doses,EPHA1,0.845 µM
same,potency estimated from few doses,EPHB6,1.84 µM
same,potency estimated from few doses,ERBB3,1.36 µM
same,potency estimated from few doses,ERN2,1.44 µM
same,potency estimated from few doses,IGF1R,2.36 µM
same,potency estimated from few doses,JAK2,0.47 µM
same,potency estimated from few doses,MELK,1.64 µM
same,potency estimated from few doses,PDGFRB; [1],1.95 µM
same,potency estimated from few doses,PYGL,2.02 µM
same,potency estimated from few doses,RIOK2; [1],2.11 µM
same,potency estimated from few doses,TTN,0.945 µM
CN(C)CCOc1ccc(-c2nc(-c3ccc4c(c3)CC/C4=N/O)c(-c3ccncc3)[nH]2)cc1 [SB-590885_KCGS],potency estimated from few doses,ADCK3; [1],1.15 µM
same,potency estimated from few doses,AKT3; [1],1.9 µM
same,potency estimated from few doses,BRAF; [1],0.0886 µM
same,potency estimated from few doses,NNT,1.68 µM
same,potency estimated from few doses,RIPK2,0.679 µM
same,potency estimated from few doses,STK26,2.21 µM
COc1cc(Nc2ncc(-c3ccccc3)o2)cc(OC)c1 [GW631581B],potency estimated from few doses,ADCK1; CATDS: 0.14545775949077999,1.65 µM
same,potency estimated from few doses,CAMK4,1.41 µM
same,potency estimated from few doses,FLT3,0.00816 µM
same,potency estimated from few doses,MAP2K2,2.01 µM
same,potency estimated from few doses,"PDGFRB; compound concentrations: 100 nM and 1000 nM (sheet 'Samples'), CATDS: 0.32052418925239901",0.0854 µM
COc1cc2nccc(Nc3cccc(Oc4ccccc4)c3)c2cc1OC.Cl [GW284543A],potency estimated from few doses,"ADCK3; compound concentrations: 100 nM and 1000 nM (sheet 'Samples'), CATDS: 0.252282452250228",0.949 µM
same,potency estimated from few doses,"AKT3; compound concentrations: 100 nM and 1000 nM (sheet 'Samples'), CATDS: 0.185918724063731",1.71 µM
same,potency estimated from few doses,MAP2K5; CATDS: 0.16534591084459199,2.26 µM
same,potency estimated from few doses,NQO1; CATDS: 0.18486916507509299,1.73 µM
same,potency estimated from few doses,TNK1,1.05 µM
CCCS(=O)(=O)Nc1ccc(F)c(-n2cc(-c3cncc(OC)c3)nn2)c1F [BI00865461],potency estimated from few doses,"ADCK3; compound concentrations: 100 nM and 1000 nM (sheet 'Samples'), CATDS: 9.7263378995511504E-2",1.21 µM
same,potency estimated from few doses,"BRAF; compound concentrations: 100 nM and 1000 nM (sheet 'Samples'), CATDS: 0.639948734699749",0.00745 µM
same,potency estimated from few doses,MAP2K5; CATDS: 0.203043275988008,0.0704 µM
same,potency estimated from few doses,PTK6,0.108 µM
same,potency estimated from few doses,RIPK3,1.79 µM
same,potency estimated from few doses,TESK1,1.61 µM
same,potency estimated from few doses,ZAK; CATDS: 0.21269926478279999,0.0625 µM
COc1cc2ncn(-c3cc(OCC4CCCCC4)c(C(N)=O)s3)c2cc1OC [GSK204559A],potency estimated from few doses,ADCK3; [1],1.06 µM
same,potency estimated from few doses,PIK3CD,0.19 µM
same,potency estimated from few doses,TAOK1,1.46 µM
